Data on 16 molecules can be found in PubChem BioAssay (NCI).

About 83,000 compounds went through this panel and 20% of them were active in at least one assay; those are over-represented in the sample as a whole.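 Values shown are percent growth following 48 h exposure of cells in 96-well plates to a single concentration of compound; below 10 was considered active.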 Unmarked numbers belong to inactive results. The source made the active and inactive calls.

Among the test systems are T-47D breast; BT-549 breast; MDA-MB-435 melanoma; SW-620 colon; MCF7 breast; HCT-116 colon; KM12 colon; HCC-2998 colon.
What all share (test): NCI-60 one-dose screen, 48 h (100 = growth as untreated, 0 = no growth, -100 = all killed)
Common to all, as to conditions: 10 µM unless noted

On to `O=S(=O)(NCCNc1nccc(-c2c(-c3cccc(O)c3)nc3sccn23)n1)c1ccc(F)cc1`, for which the growth in the test on T-47D breast was 85.3%; in the test on BT-549 breast it was 79.3%; in the test with MDA-MB-435 melanoma, 29.4%; in the test on SW-620 colon it was 103%; with MCF7 breast it was 38.2%; in the test on HCT-116 colon, 45.9%. The growth with KM12 colon is 56.6%.
As for `COc1ccc(-c2nc(-c3nc4cc(C)c(C)cc4[nH]3)cc3c2[nH]c2ccccc23)cc1`, the growth was 52.1% in the test on T-47D breast; 70.9% in the test on BT-549 breast; 49.2% in the test with MDA-MB-435 melanoma; 77.3% with SW-620 colon; 39.1% in the test on MCF7 breast; 18.1% with HCT-116 colon. Also, the values for the growth in the test on HCC-2998 colon and in the test on KM12 colon were 16.6% and 44.2%, respectively.
For `O=C(Nc1cccc(-n2cc(-c3ccncc3)c(-c3ccc(Cl)c(O)c3)n2)c1)Nc1ccc(Cl)c(C(F)(F)F)c1`, the growth in the test on T-47D breast is -7.12% (active); in the test on BT-549 breast, 1.33% (active); with MDA-MB-435 melanoma, -31.3% (active); in the test on SW-620 colon it was -19.7% (active); in the test on MCF7 breast, -16.6% (active); in the test on HCT-116 colon it was -51% (active). In the test with KM12 colon, the growth is -27.3% (active).
Regarding `O=C(Nc1cccc(-n2cc(-c3ccncc3)c(-c3ccc(Cl)c(O)c3)n2)c1)Nc1ccc(Cl)c(Cl)c1`, the growth with T-47D breast is 23%; with BT-549 breast, 34.4%; with MDA-MB-435 melanoma, 9.98% (active); in the test with SW-620 colon it was 24.5%; with MCF7 breast, 5.74% (active); with HCT-116 colon, 11.1%. The growth in the test on KM12 colon is 8.15% (active).
Regarding `COc1cc(/C=C/C(=O)/C=C/c2cc(OC)c3c(c2)OCO3)cc2c1OCO2`, the growth with T-47D breast was 88.6%; in the test on BT-549 breast it was 84.3%; with MDA-MB-435 melanoma, -21.2% (active); in the test with SW-620 colon it was 11.5%; in the test on MCF7 breast it was 19.8%; with HCT-116 colon it was -93.9% (active). In addition, the values for the growth in the test on HCC-2998 colon and in the test on KM12 colon were 14.6% and -17.1% (active), respectively.
In the case of `COc1ccc(/C=C2\CN(Cc3cn(CCNc4ccnc5cc(Cl)ccc45)nn3)C/C(=C\c3ccc(OC)c(OC)c3)C2=O)cc1OC`, the growth with T-47D breast is 32.9%; in the test on BT-549 breast, -31.6% (active); in the test on MDA-MB-435 melanoma, -5.87% (active); with SW-620 colon, 0.355% (active); in the test on MCF7 breast it was 28%; in the test on HCT-116 colon it was -85.3% (active). Moreover, in the test on KM12 colon, the growth was -35.7% (active).
Take `Fc1ccc(CNCCNc2ncnc3c2cnn3-c2ccccc2)cc1`: the growth was 83.7% in the test on T-47D breast; 102% with BT-549 breast; 95.4% with MDA-MB-435 melanoma; 103% with SW-620 colon; 96.5% with MCF7 breast; 99.9% with HCT-116 colon. Further, the growth with KM12 colon is 107%.
`O=C(NS(=O)(=O)c1ccc2ccccc2c1)n1cc(-c2ccncc2)c(-c2ccc(Cl)c(O)c2)n1`: the growth with T-47D breast is 78.6%; in the test with BT-549 breast, 100%; in the test on MDA-MB-435 melanoma, 51.6%; in the test on SW-620 colon, 95.2%; in the test with MCF7 breast it was 114%; in the test on HCT-116 colon it was 39.2%. Moreover, the growth in the test on KM12 colon is 103%.
On to `Cc1cc(N)n(S(=O)(=O)c2oc(-c3ccccc3)nc2C#N)n1`, for which the growth in the test with T-47D breast is 71%; with BT-549 breast, 101%; with MDA-MB-435 melanoma, 91.8%; in the test with SW-620 colon it was 48.9%; in the test with MCF7 breast, 64%; with HCT-116 colon, 75%. Moreover, the growth was 114% in the test with HCC-2998 colon and 101% in the test on KM12 colon.
With `COc1cc(-c2nn(-c3cccc(NC(=O)c4ccccc4)c3)cc2-c2ccncc2)ccc1Cl`, the growth in the test with T-47D breast was 21.8%; in the test on BT-549 breast, 1.29% (active); with MDA-MB-435 melanoma it was -57.9% (active); with SW-620 colon, 18.4%; with MCF7 breast it was 4.67% (active); in the test on HCT-116 colon it was 8.58% (active). The growth was 20.1% with HCC-2998 colon and 12.3% in the test with KM12 colon.
Regarding `C=C1CCC[C@]2(C)CCC[C@H](C)[C@@H](OC(C)=O)[C@@H]3OC(=O)C(=C)[C@@H]3C[C@H]1O2`, the growth was 76.4% with T-47D breast; 48.1% in the test with BT-549 breast; 53.9% with MDA-MB-435 melanoma; 80.8% in the test with SW-620 colon; 57.4% in the test on MCF7 breast; 55.1% with HCT-116 colon. Further, in the test on KM12 colon, the growth is 79.4%.
For `CC1(C)C(=O)/C(=C\c2ccc(C(F)(F)F)cc2)C[C@]2(C)[C@H]3CC[C@@H]4[C@H]5[C@H](C(=O)/C=C/c6ccc(C(F)(F)F)cc6)CC[C@]5(CO)CC[C@@]4(C)[C@]3(C)CC[C@@H]12`, the growth with T-47D breast is 76%; in the test with BT-549 breast it was 95.8%; in the test with MDA-MB-435 melanoma it was 101%; in the test on SW-620 colon it was 98.3%; with HCT-116 colon it was 82.6%; in the test on HCC-2998 colon it was 101%. For the same molecule, the growth in the test with KM12 colon was 99.2%.
Turning to `COc1ccc(Cn2cc3c(c2-c2cc(OC)c(OC)c(OC)c2)CCc2cnoc2-3)cc1`, the growth is 41.2% in the test on T-47D breast; 41.6% in the test with BT-549 breast; -37.3% (active) in the test on MDA-MB-435 melanoma; 13% with HCT-116 colon; 1.48% (active) in the test with HCC-2998 colon; 11.1% with KM12 colon.
For `NC1=NN(O)C2=CC([N+](=O)[O-])C=CC2=N1` (stereo not given), the growth in the test on T-47D breast was 101%; in the test on BT-549 breast it was 104%; in the test on MDA-MB-435 melanoma, 109%; in the test with MCF7 breast, 96.1%; in the test on HCT-116 colon, 107%; with HCC-2998 colon, 97.2%. In addition, the growth in the test on KM12 colon was 103%.
Consider `CCO/C=N/C1=C(C#N)C(c2ccc(Cl)cc2)c2c(c3ccc(C)cc3[nH]c2=O)O1` (stereo not given), for which the growth in the test with T-47D breast is 78.4%; in the test on BT-549 breast, 86.7%; in the test with MDA-MB-435 melanoma, 90.7%; in the test with MCF7 breast, 78.7%; with HCT-116 colon, 82.4%; in the test on HCC-2998 colon, 99.5%. Besides, the growth in the test with KM12 colon was 97.1%.
Regarding `COc1cccc(-c2nc3sccn3c2-c2ccnc(NCCCNS(=O)(=O)c3ccc(F)cc3)c2)c1`, the growth in the test with T-47D breast was -3.13% (active); with BT-549 breast, 13%; in the test with MDA-MB-435 melanoma it was 19.1%; with MCF7 breast, 31.8%; in the test with HCT-116 colon, 25.5%; with HCC-2998 colon, 61.5%. Moreover, the growth in the test on KM12 colon is 21%.
